“And” between values parts separate entries of the source, which are not always exact repeats. Identical values can stand only once. Some compounds were tested as several samples or in several runs, with calls that do not always agree. The source made the active and inactive calls. Rule for the calls: active = hit-call score of the fitted dose curve at least 0.9, where 1 is the maximum; inactive = score below 0.9.

Read-out in the assay: Glutathione S-Transferase (GSTA2), GSTA2 (gene 2939)
As to the kind of experiment: LTEA_HepaRG_GSTA2: Life Technologies and Expression Analysis (LTEA) Assay for Glutathione S-Transferase (GSTA2) using HepaRG (AID 2283497). To be noted: mRNA level, 48 h; actives raise or lower the signal. The protocol: LTEA_HepaRG is a cell based, multiplexed-readout assay that uses HepaRG, a human liver cell line, with measurements taken at 48 hours after chemical dosing on a 96-well plate.LTEA_HepaRG_GSTA2 is one of 102 assay component(s) measured in the LTEA HepaRG cell culture assay. It is a marker of Oxidative Stress.Data from the assay component LTEA_HepaRG_GSTA2 was analyzed into 1 endpoint. This assay endpoint, LTEA_HepaRG_GSTA2, was analyzed with bidirectional fitting relative to DMSO as the negative control and baseline of activity. Using a type of inducible reporter, measures of mRNA induction for gain or loss-of-signal activity can be used to understand regulation of transcription factor activity. To generalize the intended target to other relatable targets, this assay endpoint is annotated to the transferase intended target family, where the subfamily is alkyl and aryl transferase.
A total of 1060 chemcials from the ToxCast library were tested in eight-point concentration-response experiments. Cell culture and cytotoxicity assays were conducted at Thermo Fisher Scientific's Custom Services facility (Madison, WI). A single lot of human HepaRG cells (Thermo Fisher Scientific, Frederick, MD) was used for the cell culture experiments. 96-well format collagen type I coated plates of human HepaRG cells were prepared using established methods. Briefly, cryopreserved HepaRG cells were thawed, plated at a density of approximately 100,000 cells/well in HepaRG Thaw, Plate, and General Purpose media (HPRG770, Thermo Fisher Scientific), and incubated for 48 hours. 0.5% DMSO was selected as vehicle control to balance the requisite need of DMSO in HepaRG cultures to maintain differentiation (for example, baseline metabolism, proportions of hepatocytes vs. cholangiocytes), while enabling further hepatic receptor pathway activation (for example, PXR and CAR) in response to chemical exposure. 48 hours after plating, the culture medium was replaced with HepaRG Serum-Free Incudtion Media. Cells were exposed to each test chemical in duplicate and maintained in CO2 incubators for another 48 hours. Chemical plates were thawed to room temperature and 200x concentrations of treatment groups were prepared. 8-point conentration-reponse curves were made with the highest exposure at 100 uM, followed by half-log dilutions, all in 0.5% DMSO. Each test plate contained variouse controls, induction positive controls (1mM phenobarbital), cytotoxicity positive controls ([…] aflatoxin B1), vehicle controls (0.5% DMSO), and total lysis controls (0.5% DMSO). Cell morphology images were taken using an Essen IncuCyte FLR automated microscope, with six 96-well plates imaged in about 24 minutes. Images were captured and exported and JPEG files. Spent culture media was transfered to black-well plates for the LDH assay, and remaining media was sorted at -80 C for later use. Cells were treated with RLT buffer and frozen until shipped for gene expression analysis. Total RNA was isolated from the cell suspension in 75 uL of Buffer RLT (Qiagen, Germantown, MD 20874) by Quintiles/Expression Analysis (Durham, NC) using a custom isolation procedure. Total RNA from each plate well was transferred to a preamplification plate. Fluidigm's 96.96 Dynamic ArrayTM (Fluidigm, Amsterdam, the Netherlands) technology was used for gene expression analyses by quantitative reverse transcription polymerase chain reaction (qRT-PCR, performed by Quintiles/Expression Analysis, Durham, NC)89. Standard TaqManTM Assays (Applied Biosystems/ThermoFisher Scientific, Foster City, CA) were used to assess the expression of 93 genes selected based on their selectivity and sensitivity to important hepatic receptors known to be modulated by environmental chemicals; importance in human hepatocyte functionality; and hepatotoxicity. […]
In general, AC50 refers to the concentration giving half of the maximal activity seen. Take `O=C(Nc1ccccc1)Nc1cnns1`: the AC50 was 65.3 µM (active).

As for `C[C@H]1[C@H](c2ccc(Cl)cc2)SC(=O)N1C(=O)NC1CCCCC1`, the AC50 was 79.3 µM (active).

Consider `C#CCN1C(=O)COc2cc(F)c(N3C(=O)C4=C(CCCC4)C3=O)cc21`, for which the call was inactive.

As for `Oc1cc(Cl)ccc1Oc1ccc(Cl)cc1Cl`, the AC50 was 83.7 µM (active) and the molecule was called inactive.

Consider `CN1CSC(=S)N(C)C1`, for which the result was inactive.

With `CC[C@H](C)[C@H]1O[C@]2(C=C[C@@H]1C)C[C@@H]1C[C@@H](C/C=C(\C)[C@@H](O[C@H]3C[C@H](OC)[C@@H](O[C@H]4C[C@H](OC)[C@@H](O)[C@H](C)O4)[C@H](C)O3)[C@@H](C)/C=C/C=C3\CO[C@@H]4[C@H](O)C(C)=C[C@@H](C(=O)O1)[C@]34O)O2` (tested in a mixture with another compound), the AC50 is 7.88 µM (active).

For the molecule `CNC(=O)Oc1ccccc1OC(C)C`, the call was inactive.

For `COc1nn(CSP(=S)(OC)OC)c(=O)s1`, the call was inactive.

Consider `COP(=S)(OC)Oc1ccc(SC)c(C)c1`, for which the molecule was called inactive.

On to `Oc1ccc(Cl)cc1Cc1ccccc1`, for which the outcome was inactive; the AC50 was 80.5 µM (active) and 92.2 µM (active).

Turning to `CC(C)(C)C(O)/C(=C\c1ccc(Cl)cc1Cl)n1cncn1` (stereo not given), the AC50 is 27.3 µM (active).

Take `CC1(c2ccc(Oc3ccccc3)cc2)OC(=O)N(Nc2ccccc2)C1=O` (stereo not given): the half-maximal activity concentration (AC50) is 24.5 µM (active).

For `CCC(C)(NC(=O)c1cc(Cl)c(C)c(Cl)c1)C(=O)CCl` (stereo not given), the AC50 is 78.7 µM (active).

Turning to `CCCN(CCOc1c(Cl)cc(Cl)cc1Cl)C(=O)n1ccnc1`, the AC50 is 31.8 µM (active).

Take `CCc1ccc(C(=O)NN(C(=O)c2cc(C)cc(C)c2)C(C)(C)C)cc1`: the result was inactive.

With `CCC(C)Nc1c([N+](=O)[O-])cc(C(C)(C)C)cc1[N+](=O)[O-]` (stereo not given), the call was inactive.

In the case of `O=S(=O)(O)C(F)(F)C(F)(F)C(F)(F)C(F)(F)C(F)(F)C(F)(F)C(F)(F)C(F)(F)F`, the AC50 is 76.5 µM (active) [middle of 4 runs].

As to `CNC(=O)CSP(=S)(OC)OC`, the outcome was inactive.

Regarding `CC(C)N(C(=O)COc1nnc(C(F)(F)F)s1)c1ccc(F)cc1`, the concentration at half-maximal activity (AC50) is 50 µM (active).

As to `O=C(O)C(F)(F)C(F)(F)C(F)(F)C(F)(F)C(F)(F)C(F)(F)C(F)(F)F`, the molecule was classed as inactive.

Regarding `O=[N+]([O-])c1c(Cl)c(Cl)c(Cl)c(Cl)c1Cl`, the outcome was inactive.

Take `Clc1ccccc1-c1nnc(-c2ccccc2Cl)nn1`: the outcome was inactive.

Consider `CCN(CC)C(=O)SCc1ccc(Cl)cc1`, for which the molecule was classed as inactive.

For the molecule `Cc1[nH]c(=O)n(C(C)(C)C)c(=O)c1Cl`, the call was inactive.

With `N#CN`, the molecule was called inactive.

As for `O=S1OCC2C(CO1)C1(Cl)C(Cl)=C(Cl)C2(Cl)C1(Cl)Cl` (stereo not given), the AC50 was 79.7 µM (active).

Consider `CC1(C)C(C=C(Cl)Cl)C1C(=O)OC(C#N)c1ccc(F)c(Oc2ccccc2)c1` (stereo not given), for which the outcome was inactive.

`CCOCN(C(=O)CCl)c1c(C)cccc1CC`: the AC50 is 83.4 µM (active).

In the case of `CCCN(CCC)c1c([N+](=O)[O-])cc(C(F)(F)F)cc1[N+](=O)[O-]`, the call was inactive.

Regarding `CCC(C)(C)C(=O)OC1=C(c2ccc(Cl)cc2Cl)C(=O)OC12CCCCC2`, the outcome was inactive.

With `ClC1C(Cl)C(Cl)C(Cl)C(Cl)C1Cl` (stereo not given), the call was inactive.

With `CC(C)(C)C(O)C(Oc1ccc(Cl)cc1)n1cncn1` (stereo not given), the molecule was called inactive.

On to `CNC(=O)/C=C(\C)OP(=O)(OC)OC`, for which the outcome was inactive.

In the case of `OCCOc1ccccc1`, the outcome was inactive.

For `O=C(O)CCCOc1ccc(Cl)cc1Cl`, the molecule was called inactive.

With `CC(C)OC(=O)Nc1cccc(Cl)c1`, the molecule was called inactive.

In the case of `O=C1c2ccccc2C(=O)N1SC(Cl)(Cl)Cl`, the call was inactive.

As to `O=[N+]([O-])/N=C1\NCCN1Cc1ccc(Cl)nc1`, the AC50 is 39.9 µM (active).

Source of the values: PubChem BioAssay (EPA / NIEHS).
